Experimental data from PubChem BioAssay.
The source made the active and inactive calls. Unless noted, no rule for the calls is given here.

Experiments:
[1] = circadian clock period modulators, cell-based, LOPAC library, luminescence reporter (AID 2774); conditions: circadian reporter cells, at 7 µM, actives lie on both sides;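 also: values are relative to mean of DMSO wells on each plate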
[2] = system: Hepatitis C virus NS3 helicase; experiment: HCV NS3 helicase inhibitors, primary screen, biochemical, fluorescence polarization, LOPAC1280 library (AID 687035; in the data active = inhibition above about 37%); conditions: Purified HCV NS3 helicase, Cy5-dT15 ssDNA binding fluorescence polarization; stronger effect = higher value; concentration not given here
[3] = Cy5 fluorescence quenching or enhancement artefacts, artefact control for HCV NS3 helicase inhibitor project, biochemical, LOPAC1280 (AID 687037); conditions: Cy5-DNA-NS3h complex fluorescence interference counterscreen
[4] = sensitizers of A549 cells to miR-34 induction, primary screen, imaging, A549 dox-inducible miR-34, nuclei and caspase counts (AID 1347080;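 active = compounds whose cell count with miR-34 switched on is under 0.7 times the count with it off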); conditions: A549 miR-34 inducible, Hoechst nuclei count, 48 h
[5] = phospholipid biosynthesis inhibitors in animal cells, primary screen, cell-based, LOPAC library, screen 4 (AID 1347384); conditions: phospholipid biosynthesis inhibition screen, at 10 µM
[6] = viability rescue of complex I mutant cybrids, primary screen, cell-based, galactose medium, ATP luminescence (AID 1645843;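 active = z-score of at least 1.8 in each of two replicates, scored against plate mean and spread of sample wells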;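 also: positive z means more ATP and so rescue of galactose-driven cybrid death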); conditions: complex I mutant cybrid cells, 72 h, stronger effect = higher value
[7] = stronger effect = lower value, cell number ratio, induced over uninduced
[8] = measured here: relative caspase fold change +Dox/-Dox
[9] = measured here: total cells with miR-34 induction, stronger effect = lower value
[10] = measured here: total cells without miR-34 induction

Structure (SMILES) | period change [1] | inhibition [2] | fluorescence ratio (interference) [3] | fold change [4, 7] | fold change [4, 8] | cell count [4, 9] | cell count [4, 10] | outcome [5] | z-score [6]
CCCCCCCCCC(=O)NC(CN1CCOCC1)[C@H](O)c1ccccc1 (stereo partly drawn) | 0.05 h (inactive) | 2% (inactive) | 1 (inactive) | 0.995 (inactive) | 1.18 | 7040 | 7080 | inactive | -1.16 (inactive)
CCN(c1nc(N)c(C(=O)N=C(N)N)nc1Cl)C(C)C | -0.06 h (inactive) | -2% (inactive) | 1 (inactive) | 1.19 (inactive) | 1.19 | 5200 | 4360 | inactive | -1.38 (inactive)
CCCC[C@@]1(C2CCCC2)Cc2cc(OCC(=O)O)c(Cl)c(Cl)c2C1=O | -0.06 h (inactive) | 0% (inactive) | 1 (inactive) | 0.958 (inactive) | 1.45 | 8870 | 9260 | inactive | 2.93 (active)
Cn1c(=O)c2[nH]c(-c3ccc(S(=O)(=O)O)cc3)nc2n(C)c1=O | -0.005 h (inactive) | 0% (inactive) | 1 (inactive) | 1.01 (inactive) | 2.24 | 10100 | 10000 | inactive | -0.23 (inactive)
NOCC(=O)O | -0.075 h (inactive) | -1% (inactive) | 1 (inactive) | 1.12 (inactive) | 1.94 | 9990 | 8920 | inactive | 0.555 (inactive)
CN1CC(O)C(O)C(O)C1CO (stereo not drawn) | 0.06 h (inactive) | -3% (inactive) | 1 (inactive) | 0.95 (inactive) | 1.01 | 10300 | 10800 | inactive | 0.28 (inactive)
C=CC1(C)CC(=O)C2(O)C(C)(O1)C(OC(C)=O)C(O)C1C(C)(C)CCC(O)C12C (stereo not drawn) | 0.345 h (inactive) | 0% (inactive) | 1.1 (inactive) | 0.994 (inactive) | 1.26 | 9840 | 9900 | inactive | -0.035 (inactive)
Oc1ccc(C2CNCc3sccc32)cc1O (stereo not drawn) | 0.045 h (inactive) | 5% (inactive) | 1 (inactive) | 0.942 (inactive) | 1.38 | 10000 | 10600 | inactive | -1.29 (inactive)
CCCCCCCCCC[Si](C)(C)CCC(=O)NC(Cc1ccc(C)cc1)c1ccccc1 (stereo not drawn) | 0.12 h (inactive) | -1% (inactive) | 1 (inactive) | 1.02 (inactive) | 2.15 | 10100 | 9990 | inactive | -0.33 (inactive)
N[C@H](CO)C(=O)O | -0.02 h (inactive) | -3% (inactive) | 1 (inactive) | 0.97 (inactive) | 2.63 | 10300 | 10600 | inactive | 0.31 (inactive)
N#C/C(=C\c1ccc(O)c(O)c1)C(=O)NCCc1ccccc1 | -0.04 h (inactive) | 2% (inactive) | 0.9 (inactive) | 1.09 (inactive) | 0.996 | 7900 | 7250 | inactive | -1.06 (inactive)
Nc1nc2[nH]c(=O)cnc2c(=O)[nH]1 | 0 h (inactive) | -5% (inactive) | 1 (inactive) | 1.09 (inactive) | 0.997 | 10400 | 9560 | inactive | 0.655 (inactive)
N[C@@H](CCC(=O)N[C@H](CSN=O)C(=O)NCC(=O)O)C(=O)O | 0.1 h (inactive) | -3% (inactive) | 1 (inactive) | 1.04 (inactive) | 1.18 | 10800 | 10400 | inactive | 0.335 (inactive)
O=[N+]([O-])c1ccc(CSc2ncnc3c2ncn3[C@@H]2O[C@H](CO)[C@H](O)C2O)cc1 (stereo partly drawn) | -0.085 h (inactive) | -4% (inactive) | 0.9 (inactive) | 1.12 (inactive) | 0.942 | 10500 | 9340 | inactive | 1.67 (inactive)
CC1=C(C(=O)O)N2C(=O)[C@@H](NC(=O)C(N)C3=CCC=CC3)[C@H]2SC1 (stereo partly drawn) | -0.045 h (inactive) | 0% (inactive) | 1 (inactive) | 1.02 (inactive) | 1.79 | 10500 | 10300 | inactive | -0.29 (inactive)
Cc1cc(NC(=O)Nc2ccc3c(ccn3C)c2)sn1 | -0.055 h (inactive) | -1% (inactive) | 0.9 (inactive) | 1.07 (inactive) | 1.78 | 9080 | 8470 | inactive | 0.19 (inactive)
Cc1ccccc1/C=C/C1=NCCN1 | -0.13 h (inactive) | -5% (inactive) | 1 (inactive) | 1.01 (inactive) | 0.996 | 7710 | 7640 | inactive | -1.06 (inactive)
C#CC(N)CCC(=O)O (stereo not drawn) | 0 h (inactive) | -1% (inactive) | 1 (inactive) | 1.04 (inactive) | 2.03 | 10600 | 10100 | inactive | -0.17 (inactive)
Nc1ncnc2c1nc(Sc1ccc(Cl)cc1)n2C1OC2COP(=O)(O)O[C@@H]2[C@@H]1O (stereo partly drawn) | -0.015 h (inactive) | -8% (inactive) | 0.9 (inactive) | 1.01 (inactive) | 1.25 | 10500 | 10500 | inactive | 1.15 (inactive)

Structure (SMILES) | period change [1] | inhibition [2] | fluorescence ratio (interference) [3] | fold change [4, 7] | fold change [4, 8] | cell count [4, 9] | cell count [4, 10] | outcome [5] | z-score [6]
C[C@@H]1C(=O)NC2=Nc3cccc(Cl)c3CN21 | 0.025 h (inactive) | 0% (inactive) | 1 (inactive) | 0.957 (inactive) | 1.63 | 9040 | 9450 | inactive | 0.635 (inactive)
CCCn1c(=O)[nH]c(=O)c2[nH]cnc21 | 0.09 h (inactive) | -1% (inactive) | 1 (inactive) | 0.996 (inactive) | 1.45 | 9630 | 9670 | inactive | 0.47 (inactive)
C[C@H](Cc1ccccc1)Nc1ncnc2c1ncn2[C@@H]1O[C@H](CO)[C@H](O)C1O (stereo partly drawn) | -0.12 h (inactive) | -8% (inactive) | 1 (inactive) | 1.08 (inactive) | 0.57 | 9860 | 9130 | inactive | 1.45 (inactive)
NC(=O)c1ccccc1 | -0.185 h (inactive) | 0% (inactive) | 1 (inactive) | 0.988 (inactive) | 1.76 | 9430 | 9540 | inactive | 0.385 (inactive)
C=CCN1CCc2c(cc(O)c(O)c2Br)[C@@H](c2ccccc2)C1 | 0.175 h (inactive) | -2% (inactive) | 1 (inactive) | 1.09 (inactive) | 2.06 | 5920 | 5430 | inactive | -1.42 (inactive)
CC1CN(S(=O)(=O)c2cccc3cnccc23)CCN1 (stereo not drawn) | 0.475 h (inactive) | -6% (inactive) | 0.9 (inactive) | 1.09 (inactive) | 0.736 | 11600 | 10600 | inactive | 0.18 (inactive)
COC(=O)C(C)(N)Cc1ccc(O)cc1 (stereo not drawn) | -0.015 h (inactive) | -3% (inactive) | 1 (inactive) | 1.04 (inactive) | 1.45 | 10900 | 10400 | inactive | 0.39 (inactive)
Cn1ccnc1 | 0.39 h (inactive) | -2% (inactive) | 0.9 (inactive) | 1.1 (inactive) | 0.769 | 11100 | 10000 | inactive | 0.675 (inactive)
CC1(C)CCC=[N+]1[O-] | -0.065 h (inactive) | -2% (inactive) | 1 (inactive) | 0.955 (inactive) | 0.876 | 9650 | 10100 | inactive | 0.285 (inactive)
C[N+](C)(C)CC=O | -0.2 h (inactive) | -5% (inactive) | 0.9 (inactive) | 1 (inactive) | 1.36 | 10200 | 10200 | inactive | 0.245 (inactive)
OC[C@H]1NC[C@@H](O)[C@@H]1O | -0.11 h (inactive) | -3% (inactive) | 1 (inactive) | 0.888 (inactive) | 1.22 | 8680 | 9770 | inactive | 0.015 (inactive)
CCCC(=O)NCCc1c2n(c3ccc(OC)cc13)CCCc1ccccc1-2 | 0.06 h (inactive) | 0% (inactive) | 1 (inactive) | 1.08 (inactive) | 0.293 | 8600 | 7960 | inactive | -0.27 (inactive)
COc1ccc2c(c1)c(CC(=O)O)c(C)n2C(=O)c1ccccc1 | 0.15 h (inactive) | -2% (inactive) | 1 (inactive) | 1.07 (inactive) | 1.77 | 9380 | 8810 | inactive | 1.18 (inactive)
CC(C)C[C@H](NC(=O)[C@H](O)[C@H](N)Cc1ccccc1)C(=O)O | -0.01 h (inactive) | -2% (inactive) | 1 (inactive) | 1.02 (inactive) | 0.988 | 10100 | 9920 | inactive | 0.245 (inactive)
COc1cc(C(O)CO)ccc1OS(=O)(=O)O (stereo not drawn) | -0.25 h (inactive) | -2% (inactive) | 1 (inactive) | 1.02 (inactive) | 1.08 | 10400 | 10200 | inactive | 0.025 (inactive)
Nc1nc(Cl)nc2c1ncn2[C@@H]1O[C@H](CO)[C@H](O)C1O (stereo partly drawn) | -0.125 h (inactive) | 0% (inactive) | 1 (inactive) | 1.07 (inactive) | 1.14 | 1860 | 1750 | inactive | -0.705 (inactive)
OC1(c2ccc(Cl)cc2)CCN(Cc2c[nH]c3ccccc23)CC1 | 0.165 h (inactive) | -8% (inactive) | 0.9 (inactive) | 1.01 (inactive) | 1.16 | 7020 | 6940 | inactive | -0.735 (inactive)
OC[C@H]1O[C@@H](n2cnc3c(NC4CCCC4)ncnc32)C(O)[C@H]1O (stereo partly drawn) | -0.095 h (inactive) | -5% (inactive) | 1 (inactive) | 0.956 (inactive) | 1.31 | 9220 | 9650 | inactive | 1.05 (inactive)
